Measured values from PubChem BioAssay (EPA / NIEHS).
Records with an inconclusive call do not appear. The source made the active and inactive calls. How the source made its calls: active means hit-call score of the fitted dose curve at least 0.9, where 1 is the maximum; inconclusive means response in the unintended direction; inactive means score below 0.9.

System: guinea pig Atrionatriuretic Peptide Receptor A (ANPA), gene 100135578
Test: NVS_GPCR_gANPA: NovaScreen (NVS) G Protein-Coupled Receptor Assay for guinea pig Atrionatriuretic Peptide Receptor A (ANPA) (AID 2283291)
Summary of the method: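 Radioligand binding to guinea pig cerebellar membranes was measured after 1 h by filter-based scintillation counting. Chemicals were tested in duplicate at 25 uM, with hits run in concentration-response to a maximum of 50 uM. Binding loss was fitted against DMSO.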

SMILES	outcome
CCCCCCCCCCCCCCCCO	inactive
COCC(C)O (stereo unspecified)	inactive
Oc1ccc2c(c1)OC[C@@H](N1CCC(O)(c3ccc(F)cc3)CC1)[C@H]2O	inactive
CC(C)(c1cc(Br)c(O)c(Br)c1)c1cc(Br)c(O)c(Br)c1	inactive
CC(C)(C)c1ccccc1	inactive
Clc1cc(Cl)c(Cl)cc1Cl	inactive

Biological target: Norway rat Vesicular Monoamine Transporter (VMAT2), neurotransmitter transporter, Slc18a2 (gene 25549) (UniProt Q01827)
Test: NVS_TR_rVMAT2: NovaScreen (NVS) Transporter Assay for Norway rat Vesicular Monoamine Transporter (VMAT2), neurotransmitter transporter (AID 2283376);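 further: actives lower the bound radioligand signal below the DMSO level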
Summary of the method: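 Rat forebrain tissue preparation used in a cell-free radioligand binding format; displacement read by filter-based scintillation counting 1 hour after dosing. Primary screen in duplicate at 25 uM, actives then run in concentration series; loss of signal versus DMSO baseline.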

Sequence of Norway rat Vesicular Monoamine Transporter (VMAT2), neurotransmitter transporter, Slc18a2 (gene 25549) (Q01827 whole entry, looked up): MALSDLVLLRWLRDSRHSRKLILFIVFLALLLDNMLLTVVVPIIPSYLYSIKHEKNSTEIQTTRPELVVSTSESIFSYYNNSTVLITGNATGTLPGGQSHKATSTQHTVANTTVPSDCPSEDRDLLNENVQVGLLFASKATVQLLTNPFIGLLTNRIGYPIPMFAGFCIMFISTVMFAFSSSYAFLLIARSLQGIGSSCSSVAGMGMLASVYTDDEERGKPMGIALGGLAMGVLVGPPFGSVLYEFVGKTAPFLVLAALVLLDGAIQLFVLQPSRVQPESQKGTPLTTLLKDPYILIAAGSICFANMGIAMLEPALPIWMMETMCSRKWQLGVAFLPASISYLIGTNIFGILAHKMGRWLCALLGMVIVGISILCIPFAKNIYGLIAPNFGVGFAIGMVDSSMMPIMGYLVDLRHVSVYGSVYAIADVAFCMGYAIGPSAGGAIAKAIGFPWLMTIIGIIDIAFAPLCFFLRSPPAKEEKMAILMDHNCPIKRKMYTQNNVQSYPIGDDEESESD

SMILES	outcome
O=C(c1ccccc1)c1ccc(O)cc1O	inactive
Nc1ccc(Oc2cccc(Oc3ccc(N)cc3)c2)cc1	inactive
Cc1cc(C)c(C=O)c(C)c1	inactive
OCC(CO)(CBr)CBr	inactive
O=C1c2ccccc2C(=O)c2c(Cl)cccc21	inactive
